The source of these data is PubChem BioAssay (NCI).

Assay [1] is described as follows: NCI Yeast Anticancer Drug Screen. Data for the rad50 strain (AID 155).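 Further: 0% = growth of vehicle-only cultures of the same strain.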 The note with it: S. cerevisiae rad50 strain growth inhibition, stronger effect = higher value. In short, it runs like this: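 Compounds were tested on a yeast strain with an engineered DNA damage repair alteration; the reported value is growth inhibition normalised to vehicle treatment.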
Assay [2] is described as follows: NCI Yeast Anticancer Drug Screen. Data for the mec2-1 strain (AID 157). The note with it: S. cerevisiae mec2-1 strain, stronger effect = higher value. In short, it runs like this: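 Using mec2-1 yeast: add compound, measure growth, express inhibition versus vehicle-treated cultures.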
A short description of assay [3]: NCI Yeast Anticancer Drug Screen. Data for the sgs1 mgt1 strain (AID 161).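 Further: 0% = growth of cultures given vehicle only.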 The note with it: S. cerevisiae sgs1 mgt1 strain, stronger effect = higher value. Put shortly: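 Compounds are added to genetically altered yeast, and growth is compared with cultures given vehicle alone to give percent inhibition.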
A short description of assay [4]: NCI Yeast Anticancer Drug Screen. Data for the cln2 rad14 strain (AID 165).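 Further: 0% = growth equal to vehicle treated cultures.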 To be noted: S. cerevisiae cln2 rad14 strain, stronger effect = higher value. Put shortly: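 Yeast strain cln2 rad14, bearing defects in cell cycle control and DNA repair, serves as the test system; values reflect growth inhibition compared with vehicle.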
Assay [5] is described as follows: NCI Yeast Anticancer Drug Screen. Data for the bub3 strain (AID 167). The note with it: S. cerevisiae bub3 mutant strain, stronger effect = higher value. In short, it runs like this: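 Growth of a checkpoint-deficient yeast mutant is measured after compound exposure. Values represent inhibition relative to vehicle.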
Assay [6] can be described thus: NCI Yeast Anticancer Drug Screen. Data for the mlh1 rad18 strain (AID 175). The note with it: S. cerevisiae mlh1 rad18 strain growth inhibition, stronger effect = higher value. In short, it runs like this: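 Steps: expose repair-defective yeast to compound; measure growth; express inhibition against vehicle-treated controls.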
Where [7] appears, read: at 5.0 µM (retest, dose inferred, filed as 0.5).
Where [8] appears, read: at 50.0 µM (retest, dose inferred, filed as 5.0).

About 79,000 compounds went through this panel and 15% of them were active in at least one assay; those are over-represented in the sample as a whole. A number with no mark means an inactive call. Calls of active or inactive are those of the source. No stated cut-off is given here; in the data, active means growth inhibition above about 70%; inactive means the rest.

As to `COC(=O)c1nc(=S)[nH]c(C(=O)OC)c1C(=O)c1ccccn1`, the growth inhibition in assay [1] (setting [7]) was 7%; in assay [1] (setting [8]), 93% (active); in assay [1] (at 50.0 µM) it was 82% (active); in assay [2] (setting [7]), -3%; in assay [2] (setting [8]), 84% (active); in assay [2] (at 50.0 µM) it was 75% (active). For the same molecule, the growth inhibition in assay [3] (setting [7]) is 0%; in assay [3] (setting [8]), 87% (active); in assay [3] (at 50.0 µM) it was 84.5% (active); in assay [4] (setting [7]), 2%; in assay [4] (setting [8]), 84% (active); in assay [4] (at 50.0 µM), 70.5% (active). For the same molecule, the growth inhibition in assay [5] (setting [7]) was 6%; in assay [5] (setting [8]) it was 86% (active); in assay [5] (at 50.0 µM) it was 82.8% (active); in assay [6] (setting [7]), -15%; in assay [6] (setting [8]), 91% (active); in assay [6] (at 50.0 µM), 89.1% (active).

Consider `O=[N+]([O-])c1ccc(NCc2ccccc2)c([N+](=O)[O-])c1`, for which the growth inhibition in assay [1] (setting [7]) was -8%; in assay [1] (setting [8]), 69%; in assay [1] (at 50.0 µM), 14.6%; in assay [2] (setting [7]), -16%; in assay [2] (setting [8]) it was 55%; in assay [2] (at 50.0 µM), 31.1%. Besides, the growth inhibition is 4% in assay [3] (setting [7]); 72% (active) in assay [3] (setting [8]); 60.6% in assay [3] (at 50.0 µM); -10% in assay [4] (setting [7]); 62% in assay [4] (setting [8]); -166% in assay [4] (at 50.0 µM). The growth inhibition in assay [5] (setting [7]) was 19%; in assay [5] (setting [8]) it was 86% (active); in assay [5] (at 50.0 µM) it was 72.7% (active); in assay [6] (setting [7]), -2%; in assay [6] (setting [8]), 80% (active); in assay [6] (at 50.0 µM), 68%.

As to `CC(=O)N1c2ccccc2C2=NN=C(N(C)C)SC21` (configuration not stated), the growth inhibition is 6% in assay [1] (setting [7]); 98% (active) in assay [1] (setting [8]); 85.3% (active) in assay [1] (at 50.0 µM); -15% in assay [2] (setting [7]); 98% (active) in assay [2] (setting [8]); 90% (active) in assay [2] (at 50.0 µM). The growth inhibition in assay [3] (setting [7]) was 0%; in assay [3] (setting [8]), 98% (active); in assay [3] (at 50.0 µM) it was 83.8% (active); in assay [4] (setting [7]), -20%; in assay [4] (setting [8]), 97% (active); in assay [4] (at 50.0 µM), 83.8% (active). The growth inhibition was -14% in assay [5] (setting [7]); 99% (active) in assay [5] (setting [8]); 87.3% (active) in assay [5] (at 50.0 µM); 1% in assay [6] (setting [7]); 97% (active) in assay [6] (setting [8]); 80.5% (active) in assay [6] (at 50.0 µM).

As for `CC(C)C(NC(=O)/C=C\c1ccccc1)C(=O)O` (configuration not stated), the growth inhibition in assay [1] (setting [7]) was -2%; in assay [1] (setting [8]), 1%; in assay [1] (at 50.0 µM), 88.4% (active); in assay [2] (setting [7]), 1%; in assay [2] (setting [8]), -6%; in assay [2] (at 50.0 µM), 94.2% (active). Besides, the growth inhibition in assay [3] (setting [7]) was -5%; in assay [3] (setting [8]), -7%; in assay [3] (at 50.0 µM) it was 93.5% (active); in assay [4] (setting [7]), 7%; in assay [4] (setting [8]), -6%; in assay [4] (at 50.0 µM), 95.3% (active). Also, the growth inhibition in assay [5] (setting [7]) was -3%; in assay [5] (setting [8]), -1%; in assay [5] (at 50.0 µM) it was 71.7% (active); in assay [6] (setting [7]) it was -2%; in assay [6] (setting [8]) it was 4%; in assay [6] (at 50.0 µM), 95.2% (active).

`O=[N+]([O-])c1cc(Cl)c(Cl)cc1NS(=O)(=O)c1ccccc1`: the growth inhibition was 17% in assay [1] (setting [7]); 45% in assay [1] (setting [8]); 29.1% in assay [1] (at 50.0 µM); -8% in assay [2] (setting [7]); 51% in assay [2] (setting [8]); 49.5% in assay [2] (at 50.0 µM). In addition, the growth inhibition in assay [3] (setting [7]) is 7%; in assay [3] (setting [8]) it was 58%; in assay [3] (at 50.0 µM) it was 39.4%; in assay [4] (setting [7]) it was 25%; in assay [4] (setting [8]), 84% (active); in assay [4] (at 50.0 µM), 54.5%. The growth inhibition is 9% in assay [5] (setting [7]); 57% in assay [5] (setting [8]); 40.4% in assay [5] (at 50.0 µM); 10% in assay [6] (setting [7]); 76% (active) in assay [6] (setting [8]); 71.2% (active) in assay [6] (at 50.0 µM).

For `CC(=O)N1CCC(Cc2ccccc2)CC1`, the growth inhibition in assay [1] (setting [7]) was -105%; in assay [1] (setting [8]) it was 95% (active); in assay [1] (at 50.0 µM), 2.3%; in assay [2] (setting [7]), -46%; in assay [2] (setting [8]) it was 80% (active); in assay [2] (at 50.0 µM), 18.3%. The growth inhibition is -49% in assay [3] (setting [7]); 92% (active) in assay [3] (setting [8]); 11.2% in assay [3] (at 50.0 µM); -55% in assay [4] (setting [7]); 70% (active) in assay [4] (setting [8]); 56.9% in assay [4] (at 50.0 µM). The growth inhibition in assay [5] (setting [7]) is -51%; in assay [5] (setting [8]) it was 89% (active); in assay [5] (at 50.0 µM), 22.4%; in assay [6] (setting [7]), -103%; in assay [6] (setting [8]) it was 91% (active); in assay [6] (at 50.0 µM), 25%.

With `O=[N+]([O-])/C(C(Cl)=C(Cl)Cl)=C(/Nc1ccccc1)Sc1ccccc1`, the growth inhibition in assay [1] (setting [7]) is 62%; in assay [1] (setting [8]) it was 99% (active); in assay [1] (at 50.0 µM), 17.1%; in assay [2] (setting [7]) it was 41%; in assay [2] (setting [8]), 99% (active); in assay [2] (at 50.0 µM), 70.2% (active). Moreover, the growth inhibition in assay [3] (setting [7]) is 64%; in assay [3] (setting [8]), 99% (active); in assay [3] (at 50.0 µM), 66.5%; in assay [4] (setting [7]), 49%; in assay [4] (setting [8]), 99% (active); in assay [4] (at 50.0 µM) it was 23.8%. The growth inhibition is 51% in assay [5] (setting [7]); 99% (active) in assay [5] (setting [8]); 64.2% in assay [5] (at 50.0 µM); 78% (active) in assay [6] (setting [7]); 99% (active) in assay [6] (setting [8]); 84.8% (active) in assay [6] (at 50.0 µM).

For the molecule `CCCCCCCCCCCCCC(=O)OCC(O)CO` (configuration not stated), the growth inhibition in assay [1] (setting [7]) was 2%; in assay [1] (setting [8]), 2%; in assay [1] (at 50.0 µM), -2.25%; in assay [2] (setting [7]), 2%; in assay [2] (setting [8]), 28%; in assay [2] (at 50.0 µM) it was 6.1%. The growth inhibition in assay [3] (setting [7]) is 4%; in assay [3] (setting [8]), 11%; in assay [3] (at 50.0 µM), -0.5%; in assay [4] (setting [7]), 7%; in assay [4] (setting [8]), 10%; in assay [4] (at 50.0 µM), 75.3% (active). Besides, the growth inhibition is 1% in assay [5] (setting [7]); 22% in assay [5] (setting [8]); 8.05% in assay [5] (at 50.0 µM); 3% in assay [6] (setting [7]); 12% in assay [6] (setting [8]); 8.55% in assay [6] (at 50.0 µM).

Turning to `Cc1c(C)n(-c2ccccc2)c2nc(S(C)(=O)=O)nc(S(C)(=O)=O)c12`, the growth inhibition in assay [1] (setting [7]) was 1%; in assay [1] (setting [8]), 98% (active); in assay [1] (at 50.0 µM) it was 71.2% (active); in assay [2] (setting [7]), 8%; in assay [2] (setting [8]), 98% (active); in assay [2] (at 50.0 µM), 79.3% (active). For the same molecule, the growth inhibition in assay [3] (setting [7]) was -15%; in assay [3] (setting [8]), 95% (active); in assay [3] (at 50.0 µM), 86.3% (active); in assay [4] (setting [7]) it was 40%; in assay [4] (setting [8]) it was 97% (active); in assay [4] (at 50.0 µM), 86.4% (active). Further, the growth inhibition in assay [5] (setting [7]) is 0%; in assay [5] (setting [8]), 98% (active); in assay [5] (at 50.0 µM), 85% (active); in assay [6] (setting [7]), 31%; in assay [6] (setting [8]), 86% (active); in assay [6] (at 50.0 µM), 87.2% (active).
